In PubChem BioAssay one finds inhibition data, which are given here for 18 compounds.

Unmarked numbers belong to inactive results. Active and inactive are the calls of the source. Unless noted, no stated cut-off is given here; in the data, active means inhibition above about 33%; inactive means the rest.

The inhibition is the drop in the measured response relative to a control, in per cent.

Assay [1] deals with Nuclear receptor coactivator 3 (Homo sapiens) (UniProt Q9Y6Q9). Description: SRC3 coactivator transcriptional activity inhibitors, confirmation, cell-based, luminescence, quadruplicate (AID 588792;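 active means mean inhibition over 43.08%, the solvent-only control mean plus 3 SD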;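 further: 0% = DMSO treated cells and 100% = gossypol at 36 µM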). Conditions: HEK293 GAL4-SRC3 luciferase reporter, at 3.6 µM, active compounds read high. In general terms: A reporter such as luciferase makes a cellular process visible.
Nuclear receptor coactivator 3 (Homo sapiens), sequence (Q9Y6Q9 whole entry, looked up, the tested form may be a part): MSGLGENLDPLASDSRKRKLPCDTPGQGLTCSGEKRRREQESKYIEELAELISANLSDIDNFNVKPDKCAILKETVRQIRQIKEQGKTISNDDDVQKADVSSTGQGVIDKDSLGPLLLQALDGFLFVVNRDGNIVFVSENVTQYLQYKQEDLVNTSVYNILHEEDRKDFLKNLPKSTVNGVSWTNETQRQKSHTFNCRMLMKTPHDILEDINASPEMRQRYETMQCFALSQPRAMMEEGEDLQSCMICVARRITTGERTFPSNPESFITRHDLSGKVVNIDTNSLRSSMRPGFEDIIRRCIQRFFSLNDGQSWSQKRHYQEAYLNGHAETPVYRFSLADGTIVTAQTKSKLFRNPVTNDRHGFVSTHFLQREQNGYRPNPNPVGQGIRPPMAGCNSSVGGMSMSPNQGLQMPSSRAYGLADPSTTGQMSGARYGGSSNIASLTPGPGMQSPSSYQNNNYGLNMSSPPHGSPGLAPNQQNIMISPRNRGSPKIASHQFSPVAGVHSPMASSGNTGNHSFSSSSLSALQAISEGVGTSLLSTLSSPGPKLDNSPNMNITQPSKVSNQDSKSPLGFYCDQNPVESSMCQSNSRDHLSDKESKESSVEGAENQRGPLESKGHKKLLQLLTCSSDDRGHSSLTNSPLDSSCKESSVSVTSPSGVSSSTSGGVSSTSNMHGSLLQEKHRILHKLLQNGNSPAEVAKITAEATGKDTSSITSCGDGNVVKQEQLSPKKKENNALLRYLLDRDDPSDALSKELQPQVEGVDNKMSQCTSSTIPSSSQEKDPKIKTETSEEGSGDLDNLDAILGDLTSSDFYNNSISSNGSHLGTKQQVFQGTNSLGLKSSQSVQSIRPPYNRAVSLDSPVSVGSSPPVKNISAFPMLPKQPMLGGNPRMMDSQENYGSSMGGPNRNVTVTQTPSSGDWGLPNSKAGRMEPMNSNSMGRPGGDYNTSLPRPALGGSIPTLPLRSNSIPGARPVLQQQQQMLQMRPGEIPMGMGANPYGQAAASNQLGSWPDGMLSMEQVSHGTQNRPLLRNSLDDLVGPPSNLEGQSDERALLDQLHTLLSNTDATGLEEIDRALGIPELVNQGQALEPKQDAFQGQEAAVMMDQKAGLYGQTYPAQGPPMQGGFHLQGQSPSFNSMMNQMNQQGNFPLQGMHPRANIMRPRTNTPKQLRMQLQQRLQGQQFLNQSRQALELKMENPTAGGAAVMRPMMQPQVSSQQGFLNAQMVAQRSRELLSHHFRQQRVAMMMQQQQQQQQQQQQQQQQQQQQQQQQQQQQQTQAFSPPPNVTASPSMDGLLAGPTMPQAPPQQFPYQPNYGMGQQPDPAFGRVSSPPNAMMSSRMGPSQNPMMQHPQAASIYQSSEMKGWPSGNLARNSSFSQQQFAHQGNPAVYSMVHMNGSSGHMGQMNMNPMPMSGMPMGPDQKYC
The test system of assay [2] is transactivating tegument protein VP16 (Human herpesvirus 1), Gal4-VP16 luciferase reporter. As to the kind of experiment: VP16 transactivation inhibitors, counter-screen for SRC3 inhibitor project, cell-based, luminescence, high throughput (AID 588794; in the data active means inhibition above about 30%). The settings on record: mammalian cells, VP16-driven luciferase reporter luminescence; at 3.6 µM; active compounds read high. (In general: A counterscreen serves to expose hits that act by an unwanted route or on another target.)

Assay [3] deals with Nuclear receptor coactivator 1 (Homo sapiens) (UniProt Q15788). As to the kind of experiment: SRC1 coactivator transcriptional activity inhibitors, confirmation, cell-based, luminescence, quadruplicate (AID 588820;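 active means mean inhibition above 46.68%, the untreated control wells mean plus 3 SD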;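 further: 0% = DMSO wells and 100% = gossypol 36 µM treated wells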). The settings on record: HEK293 GAL4-SRC1 luciferase reporter, at 3.6 µM, active compounds read high.
Nuclear receptor coactivator 1 (Homo sapiens), sequence (Q15788 whole entry, looked up, the tested form may be a part): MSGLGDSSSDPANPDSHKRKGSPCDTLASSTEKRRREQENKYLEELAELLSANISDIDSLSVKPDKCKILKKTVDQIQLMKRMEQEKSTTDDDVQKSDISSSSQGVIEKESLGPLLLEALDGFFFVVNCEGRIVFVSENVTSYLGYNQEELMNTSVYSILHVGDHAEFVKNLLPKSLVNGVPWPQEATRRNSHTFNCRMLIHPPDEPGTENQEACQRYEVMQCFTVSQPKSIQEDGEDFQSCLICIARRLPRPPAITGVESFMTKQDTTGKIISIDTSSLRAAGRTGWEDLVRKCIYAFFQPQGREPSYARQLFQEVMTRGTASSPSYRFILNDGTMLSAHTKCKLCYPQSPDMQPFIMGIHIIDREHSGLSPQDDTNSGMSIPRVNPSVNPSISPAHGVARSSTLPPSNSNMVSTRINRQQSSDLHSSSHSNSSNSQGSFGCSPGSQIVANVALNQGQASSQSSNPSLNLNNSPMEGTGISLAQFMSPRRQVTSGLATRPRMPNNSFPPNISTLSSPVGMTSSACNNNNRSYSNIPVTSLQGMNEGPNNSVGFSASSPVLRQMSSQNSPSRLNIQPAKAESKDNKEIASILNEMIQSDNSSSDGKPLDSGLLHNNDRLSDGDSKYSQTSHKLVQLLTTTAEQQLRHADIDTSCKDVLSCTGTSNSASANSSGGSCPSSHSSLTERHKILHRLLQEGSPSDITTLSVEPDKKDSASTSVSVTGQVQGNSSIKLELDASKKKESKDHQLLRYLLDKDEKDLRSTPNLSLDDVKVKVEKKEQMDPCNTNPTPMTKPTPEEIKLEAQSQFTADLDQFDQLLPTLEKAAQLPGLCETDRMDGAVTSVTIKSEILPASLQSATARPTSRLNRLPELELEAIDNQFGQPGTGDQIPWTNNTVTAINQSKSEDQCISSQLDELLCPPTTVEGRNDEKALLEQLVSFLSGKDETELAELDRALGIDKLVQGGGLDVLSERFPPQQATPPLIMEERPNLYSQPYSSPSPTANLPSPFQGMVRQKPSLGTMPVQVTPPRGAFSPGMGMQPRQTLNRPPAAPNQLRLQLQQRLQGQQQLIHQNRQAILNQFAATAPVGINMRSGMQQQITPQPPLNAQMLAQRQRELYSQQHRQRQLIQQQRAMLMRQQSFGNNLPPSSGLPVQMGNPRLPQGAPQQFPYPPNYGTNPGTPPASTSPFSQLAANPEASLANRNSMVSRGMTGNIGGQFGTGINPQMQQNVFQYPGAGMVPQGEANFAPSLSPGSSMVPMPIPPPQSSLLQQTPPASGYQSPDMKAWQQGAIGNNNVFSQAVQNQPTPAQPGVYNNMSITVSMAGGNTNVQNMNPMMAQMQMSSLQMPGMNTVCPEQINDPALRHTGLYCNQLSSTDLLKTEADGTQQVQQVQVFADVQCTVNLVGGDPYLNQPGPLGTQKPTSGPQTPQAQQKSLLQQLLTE
Assay [4] can be described thus: VP16 transactivation inhibitors, counter-screen for SRC1 inhibitor project, cell-based, luminescence, high throughput (AID 588824; in the data active means inhibition above about 25%). The settings on record: cell-based VP16 transactivation luciferase luminescence; at 3.6 µM; active compounds read high.
Assay [5] is described as follows: StAR promoter reporter inhibitors, counter-screen for LRH-1 inverse agonist project, cell-based, luminescence, high throughput (AID 651611; in the data active means inhibition above about 28%). Conditions: StAR promoter luciferase reporter counterscreen, at 3.6 µM, active compounds read high.
In assay [6] the target is Nuclear receptor subfamily 5 group A member 2 (Homo sapiens) (UniProt O00482). As to the kind of experiment: LRH-1 (NR5A2) inverse agonists, retest, confirmation, cell-based, luminescence (AID 651613; in the data active means inhibition above about 42%;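 further: HEK293T cells co-transfected with LRH-1 and StAR promoter luciferase reporter; 0% = vehicle wells and 100% = parental cells lacking receptor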). The settings on record: cell-based LRH-1 luciferase reporter, inverse agonism; at 3.6 µM; active compounds read high.
Nuclear receptor subfamily 5 group A member 2 (Homo sapiens), sequence (O00482 whole entry, looked up): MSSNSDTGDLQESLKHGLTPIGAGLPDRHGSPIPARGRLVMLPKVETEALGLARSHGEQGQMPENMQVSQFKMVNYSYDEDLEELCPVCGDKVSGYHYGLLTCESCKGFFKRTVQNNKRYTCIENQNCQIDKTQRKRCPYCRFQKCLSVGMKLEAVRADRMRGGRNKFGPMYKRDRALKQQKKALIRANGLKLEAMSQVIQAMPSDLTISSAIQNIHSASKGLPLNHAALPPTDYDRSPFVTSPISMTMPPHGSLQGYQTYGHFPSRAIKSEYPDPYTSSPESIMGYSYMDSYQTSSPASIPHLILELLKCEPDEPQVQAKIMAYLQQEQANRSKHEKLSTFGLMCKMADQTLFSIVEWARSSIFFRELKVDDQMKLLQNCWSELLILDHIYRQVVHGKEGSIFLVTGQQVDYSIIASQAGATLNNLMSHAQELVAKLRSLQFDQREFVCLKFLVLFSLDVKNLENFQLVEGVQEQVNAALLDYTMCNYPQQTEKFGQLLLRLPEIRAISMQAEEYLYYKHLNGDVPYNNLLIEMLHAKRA
The target in assay [7] is Steroidogenic factor 1 (Homo sapiens) (UniProt Q13285). As to the kind of experiment: SF1 (NR5A1) inverse agonists, counter-screen for LRH-1 inverse agonist project, cell-based, luminescence, high throughput (AID 651614; in the data active means inhibition above about 44%;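 further: cells cotransfected with StAR promoter reporter and SF1 expression vector; 0% = vehicle on cells with receptor and 100% = vehicle on cells lacking receptor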). Conditions: cell-based SF1 luciferase reporter, at 3.6 µM, active compounds read high.
Steroidogenic factor 1 (Homo sapiens), sequence (Q13285 whole entry, looked up, the tested form may be a part): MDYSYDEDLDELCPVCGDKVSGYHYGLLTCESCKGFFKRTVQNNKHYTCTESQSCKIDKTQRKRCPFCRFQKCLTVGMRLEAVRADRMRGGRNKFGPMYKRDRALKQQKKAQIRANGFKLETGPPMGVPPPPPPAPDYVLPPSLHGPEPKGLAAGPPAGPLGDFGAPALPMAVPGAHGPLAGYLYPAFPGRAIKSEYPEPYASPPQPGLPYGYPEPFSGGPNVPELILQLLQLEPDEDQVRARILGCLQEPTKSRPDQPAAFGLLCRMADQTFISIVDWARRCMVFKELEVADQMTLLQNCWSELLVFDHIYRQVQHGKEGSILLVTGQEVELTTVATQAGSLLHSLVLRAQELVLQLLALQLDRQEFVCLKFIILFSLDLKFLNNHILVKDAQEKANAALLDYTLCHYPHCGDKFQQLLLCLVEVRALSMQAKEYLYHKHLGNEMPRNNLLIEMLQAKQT
Assay [8] can be described thus: VP16 transactivation reporter inhibitors, counter-screen for LRH-1 inverse agonist project, cell-based, luminescence, high throughput (AID 651615). Conditions: Gal4-VP16 luciferase reporter cells, at 3.6 µM, active compounds read high.

As for `Cc1cc(/C=C2\SC(=S)N(C)C2=O)c(C)n1-c1ccc(O)cc1`, the inhibition was 73.9% (active) in assay [1]; 61.8% (active) in assay [2]; 49% (active) in assay [3]; 47.5% (active) in assay [4]; 40.3% (active) in assay [5]; 7.93% in assay [6]. The inhibition in assay [7] was 48% (active); in assay [8] it was 39.5% (active).
For the compound `NC(=O)c1cc([N+](=O)[O-])ccc1NCc1ccc(O)cc1`, the inhibition in assay [1] is 25.3%; in assay [2], 43.5% (active); in assay [3] it was 1.01%; in assay [4], 30% (active); in assay [5], 48.6% (active); in assay [6], 63.8% (active). For the same compound, the inhibition in assay [7] is 67.8% (active); in assay [8], 66.9% (active).
On to `CCCCCCCCCn1ccc(=N)cc1`, for which the inhibition was 68.9% (active) in assay [1]; 84.2% (active) in assay [2]; 58.6% (active) in assay [3]; 85.2% (active) in assay [4]; 72.7% (active) in assay [5]; 102% (active) in assay [6]. The inhibition in assay [7] was 91.3% (active); in assay [8], 85.9% (active).
Take `CC[n+]1ccccc1/C=C1\Sc2ccc(C)cc2N1C`: the inhibition in assay [1] is 25.7%; in assay [2] it was 64.6% (active); in assay [3], 23.8%; in assay [4], 67.7% (active); in assay [5], 40% (active); in assay [6] it was 75.7% (active). Also, the inhibition in assay [7] is 70.3% (active); in assay [8] it was 74.5% (active).
As for `OCCCNc1cc(-c2ccnc(Nc3cccc(Cl)c3)n2)ccn1`, the inhibition in assay [1] was 95.9% (active); in assay [2] it was 97.1% (active); in assay [3] it was 84.5% (active); in assay [4], 96.3% (active); in assay [5] it was 89.9% (active); in assay [6], 108% (active). For the same compound, the inhibition in assay [7] was 96.5% (active); in assay [8], 97.9% (active).
For the compound `S=C(NN=C(c1ccccc1)c1ccccn1)N(Cc1ccccn1)Cc1ccccn1`, the inhibition was 84% (active) in assay [1]; 87.2% (active) in assay [2]; 85% (active) in assay [3]; 89.7% (active) in assay [4]; 91% (active) in assay [5]; 105% (active) in assay [6]. Moreover, the results for the inhibition in assay [7] and in assay [8] were 96.4% (active) and 77.2% (active), respectively.
Take `CCN(CC)CCCNc1nc2ccccc2c2[nH]c3ccc(OC)cc3c12`: the inhibition is -19.2% in assay [1]; 49% (active) in assay [2]; -3.04% in assay [3]; 48.8% (active) in assay [4]; 30.1% (active) in assay [5]; 44.4% (active) in assay [6]. The inhibition is 60.5% (active) in assay [7] and 71.7% (active) in assay [8].
In the case of `Cc1cc(-c2nnc(SCC(=O)Nc3ccccc3C(F)(F)F)o2)c(C)n1-c1ccccc1`, the inhibition in assay [1] is 33.3%; in assay [2] it was 11.2%; in assay [3], -7.25%; in assay [4], -22.9%; in assay [5], 28.2% (active); in assay [6], -50.2%. Further, the inhibition is 14.8% in assay [7] and -38.7% in assay [8].
On to `Cc1onc(-c2ccccc2)c1C(=O)NC(=S)NNC(=O)c1ccc(O)cc1O`, for which the inhibition in assay [1] is 55.7% (active); in assay [2], 75.7% (active); in assay [3], 69.8% (active); in assay [4], 80.5% (active); in assay [5], 62.8% (active); in assay [6], 95.8% (active). Besides, the values for the inhibition in assay [7] and in assay [8] were 85.6% (active) and 83.5% (active), respectively.
`O=c1[nH]cnc2c1nnn2C1OC(CO)C(O)C1O` (centres undefined): the inhibition was 59% (active) in assay [1]; 15.3% in assay [2]; -5.97% in assay [3]; 17% in assay [4]; 69.7% (active) in assay [5]; 78.6% (active) in assay [6]. Also, the figures for the inhibition in assay [7] and in assay [8] were 71.1% (active) and 27.1%, respectively.
Consider `CCN1/C(=C/c2ccc3cccc(C)c3[n+]2CC)Sc2ccccc21`, for which the inhibition in assay [1] is 35.1%; in assay [2], 63.3% (active); in assay [3] it was 26%; in assay [4], 71.4% (active); in assay [5], 57% (active); in assay [6] it was 105% (active). In addition, the inhibition was 77% (active) in assay [7] and 80.5% (active) in assay [8].
As to `COc1ccc(C(=O)Nc2nnc(Cc3cccs3)s2)cc1OC`, the inhibition in assay [1] is 19%; in assay [2] it was 54.2% (active); in assay [3], -3.67%; in assay [4] it was 52.5% (active); in assay [5], 51.5% (active); in assay [6], 70.7% (active). Also, the inhibition in assay [7] was 66.1% (active); in assay [8], 72.3% (active).
On to `COc1cccc(/C=N/Nc2ncnc3c2ncn3Cc2ccccc2)c1O`, for which the inhibition in assay [1] was 58.9% (active); in assay [2], 31% (active); in assay [3], 48% (active); in assay [4] it was 28.4% (active); in assay [5], 84.4% (active); in assay [6], 99.4% (active). In addition, the inhibition is 86.1% (active) in assay [7] and 78.3% (active) in assay [8].
With `OCC1OC(n2cnc3c(NCc4ccco4)ncnc32)C(O)C1O` (centres undefined), the inhibition in assay [1] was 71.1% (active); in assay [2], 53.4% (active); in assay [3], 33.5%; in assay [4], 48.7% (active); in assay [5] it was 65.1% (active); in assay [6], 60.3% (active). Also, the inhibition in assay [7] was 85.7% (active); in assay [8], 67.7% (active).
In the case of `CCC(=O)NC(c1ccc(Cl)cc1Cl)c1ccc2cccnc2c1O` (centres undefined), the inhibition in assay [1] is 16.2%; in assay [2], 34.1% (active); in assay [3], 59.7% (active); in assay [4] it was 51.3% (active); in assay [5], 83.4% (active); in assay [6], 92.7% (active). In addition, the inhibition was 87.2% (active) in assay [7] and 72.7% (active) in assay [8].
Turning to `C=C1C(=O)C23C(O)C1CCC2C12CCCC(C)(COC(C)=O)C1C(O)C3(O)OC2` (centres undefined), the inhibition in assay [1] is 66.6% (active); in assay [2], 58.3% (active); in assay [3] it was 20.7%; in assay [4], 57.9% (active); in assay [5], 71.9% (active); in assay [6] it was 63.7% (active). In addition, the inhibition in assay [7] is 74.4% (active); in assay [8], 82.5% (active).
In the case of `CN(Cc1ccccc1)C1=CC(=[N+]2CCCCC2)CC(C)(C)C1`, the inhibition was 43.1% (active) in assay [1]; 73.6% (active) in assay [2]; 44.8% in assay [3]; 75.8% (active) in assay [4]; 68% (active) in assay [5]; 108% (active) in assay [6]. Besides, the inhibition in assay [7] was 90.6% (active); in assay [8], 91.1% (active).
`CCCCC(=O)NC(c1ccc(Cl)cc1)c1ccc2cccnc2c1O` (centres undefined): the inhibition in assay [1] is 66.9% (active); in assay [2], 62.4% (active); in assay [3], 51.3% (active); in assay [4] it was 62.2% (active); in assay [5], 67.9% (active); in assay [6], 87.8% (active). Moreover, the inhibition in assay [7] is 86.1% (active); in assay [8], 69.1% (active).
